# From article PMC8384837, “Expanding the binding specificity for RNA recognition by a PUF domain”
# Positions count from the first letter of the chain named.
# What was measured:
# Experiment in all cases: yeast three-hybrid, YBZ-1, SC-Leu-His + 0.5 mM 3-AT, 4 days
# Conditions in all cases: tags: N-Gal4 AD-HA kept; label: inside an RPR1-promoter hybrid RNA with tandem MS2 sites; ssRNA
# PUM1 PUF domain R1-YVK = PUM1 PUF domain R1-YVK (Homo sapiens, UniProt Q14671 828-1176, S863Y;R864V;Q867K)
# How it was run: (§1)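 Matching RNA elements and Pumilio-1 PUF domain libraries, randomized at the three base-contacting residues of every repeat, were co-expressed from a centromeric plasmid in strain YBZ-1 (LexA–MS2 coat fusion, HIS3 reporter). The repeat regions were PCR-amplified and Illumina-sequenced from cells grown four days on SC-Leu (input) or SC-Leu-His + 0.5 mM 3-AT (selection). The interaction score is the log change in variant frequency from input to selection. It is computed in log2, with a pseudocount of 1 for absent variants.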
# PUM1 PUF domain R1-RST = PUM1 PUF domain R1-RST (Homo sapiens, UniProt Q14671 828-1176, S863R;R864S;Q867T)
# How it was run: as §1
# PUM1 PUF domain R8-KHC = PUM1 PUF domain R8-KHC (Homo sapiens, UniProt Q14671 828-1176, N1122K;Y1123H;Q1126C)
# How it was run: as §1
# PUM1 PUF domain R8-KHL = PUM1 PUF domain R8-KHL (Homo sapiens, UniProt Q14671 828-1176, N1122K;Y1123H;Q1126L)
# How it was run: as §1
# PUM1 PUF domain R5-HRR = PUM1 PUF domain R5-HRR (Homo sapiens, UniProt Q14671 828-1176, C1007H;Q1011R)
# How it was run: as §1
# PUM1 PUF domain R3-RCW = PUM1 PUF domain R3-RCW (Homo sapiens, UniProt Q14671 828-1176, C935R;R936C;Q939W)
# How it was run: as §1
# PUM1 PUF domain R3-IYD = PUM1 PUF domain R3-IYD (Homo sapiens, UniProt Q14671 828-1176, C935I;R936Y;Q939D)
# How it was run: as §1
# PUM1 PUF domain R3-MWY = PUM1 PUF domain R3-MWY (Homo sapiens, UniProt Q14671 828-1176, C935M;R936W;Q939Y)
# How it was run: as §1
# PUM1 PUF domain R7-RGG = PUM1 PUF domain R7-RGG (Homo sapiens, UniProt Q14671 828-1176, S1079R;N1080G;E1083G)
# How it was run: as §1
# PUM1 PUF domain R5-KRV = PUM1 PUF domain R5-KRV (Homo sapiens, UniProt Q14671 828-1176, C1007K;Q1011V)
# How it was run: as §1
# PUM1 PUF domain R1-RRN = PUM1 PUF domain R1-RRN (Homo sapiens, UniProt Q14671 828-1176, S863R;Q867N)
# How it was run: as §1
# PUM1 PUF domain R3-WCA = PUM1 PUF domain R3-WCA (Homo sapiens, UniProt Q14671 828-1176, C935W;R936C;Q939A)
# How it was run: as §1
# PUM1 PUF domain R6-TFA = molecular target: T1, PUM1 PUF domain R6-TFA (Homo sapiens, UniProt Q14671 828-1176, N1043T;Y1044F;Q1047A)
# T1 sequence: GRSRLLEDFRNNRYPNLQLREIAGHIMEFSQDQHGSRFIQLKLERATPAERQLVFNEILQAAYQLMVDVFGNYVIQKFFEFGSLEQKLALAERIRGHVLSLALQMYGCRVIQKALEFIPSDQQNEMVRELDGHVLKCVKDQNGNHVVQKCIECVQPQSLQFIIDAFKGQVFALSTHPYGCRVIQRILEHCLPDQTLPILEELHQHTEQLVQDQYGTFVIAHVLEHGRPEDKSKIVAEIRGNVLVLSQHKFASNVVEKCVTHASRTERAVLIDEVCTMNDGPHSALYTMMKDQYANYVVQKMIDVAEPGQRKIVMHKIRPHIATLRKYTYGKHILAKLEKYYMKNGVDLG
# How it was run: as §1
# PUM1 PUF domain R4-RHL = PUM1 PUF domain R4-RHL (Homo sapiens, UniProt Q14671 828-1176, N971R;Q975L)
# How it was run: as §1
# PUM1 PUF domain R3-GPW = PUM1 PUF domain R3-GPW (Homo sapiens, UniProt Q14671 828-1176, C935G;R936P;Q939W)
# How it was run: as §1
# PUM1 PUF domain R6-RYT = molecular target: T2, PUM1 PUF domain R6-RYT (Homo sapiens, UniProt Q14671 828-1176, N1043R;Q1047T)
# T2 sequence: T1 sequence with T216R, F217Y, A220T
# How it was run: as §1
# PUM1 PUF domain R4-RRY = PUM1 PUF domain R4-RRY (Homo sapiens, UniProt Q14671 828-1176, N971R;H972R;Q975Y)
# How it was run: as §1
# PUM1 PUF domain R3-EFV = PUM1 PUF domain R3-EFV (Homo sapiens, UniProt Q14671 828-1176, C935E;R936F;Q939V)
# How it was run: as §1
# PUM1 PUF domain R5-LYV = PUM1 PUF domain R5-LYV (Homo sapiens, UniProt Q14671 828-1176, C1007L;R1008Y;Q1011V)
# How it was run: as §1
# PUM1 PUF domain R5-QTI = PUM1 PUF domain R5-QTI (Homo sapiens, UniProt Q14671 828-1176, C1007Q;R1008T;Q1011I)
# How it was run: as §1
sequence,measurement,setting,value
GGCUAGAACUAGUGGAUCCCCCGGCGCCCGGCGGCUCGAGCCCGGGUAAGUGUAAAUUGUCUGCAUGCCGCCGGGCGCCAUGCCUGCAGGUCGACUCUAGAAAACAUG,binding signal,PUM1 PUF domain R1-YVK,2.55 log2 enrichment (interaction score)
same,binding signal,PUM1 PUF domain R1-RST,3.88 log2 enrichment (interaction score)
GGCUAGAACUAGUGGAUCCCCCGGCGCCCGGCGGCUCGAGCCCGGGUAAGCGUAAAUAGUCUGCAUGCCGCCGGGCGCCAUGCCUGCAGGUCGACUCUAGAAAACAUG,binding signal,PUM1 PUF domain R8-KHC,5.19 log2 enrichment (interaction score)
same,binding signal,PUM1 PUF domain R8-KHL,5.8 log2 enrichment (interaction score)
GGCUAGAACUAGUGGAUCCCCCGGCGCCCGGCGGCUCGAGCCCGGGUAAGUGUUAAUAGUCUGCAUGCCGCCGGGCGCCAUGCCUGCAGGUCGACUCUAGAAAACAUG,binding signal,PUM1 PUF domain R5-HRR,4.62 log2 enrichment (interaction score)
GGCUAGAACUAGUGGAUCCCCCGGCGCCCGGCGGCUCGAGCCCGGGUAAGUGUAAUUAGUCUGCAUGCCGCCGGGCGCCAUGCCUGCAGGUCGACUCUAGAAAACAUG,binding signal,PUM1 PUF domain R3-RCW,3.79 log2 enrichment (interaction score)
same,binding signal,PUM1 PUF domain R3-IYD,2.12 log2 enrichment (interaction score)
same,binding signal,PUM1 PUF domain R3-MWY,3.31 log2 enrichment (interaction score)
GGCUAGAACUAGUGGAUCCCCCGGCGCCCGGCGGCUCGAGCCCGGGUAAGUUUAAAUAGUCUGCAUGCCGCCGGGCGCCAUGCCUGCAGGUCGACUCUAGAAAACAUG,binding signal,PUM1 PUF domain R7-RGG,3.65 log2 enrichment (interaction score)
GGCUAGAACUAGUGGAUCCCCCGGCGCCCGGCGGCUCGAGCCCGGGUAAGUGUCAAUAGUCUGCAUGCCGCCGGGCGCCAUGCCUGCAGGUCGACUCUAGAAAACAUG,binding signal,PUM1 PUF domain R5-HRR,2.4 log2 enrichment (interaction score)
same,binding signal,PUM1 PUF domain R5-KRV,4.1 log2 enrichment (interaction score)
GGCUAGAACUAGUGGAUCCCCCGGCGCCCGGCGGCUCGAGCCCGGGUAAGUGUAAAUGGUCUGCAUGCCGCCGGGCGCCAUGCCUGCAGGUCGACUCUAGAAAACAUG,binding signal,PUM1 PUF domain R1-RRN,2.89 log2 enrichment (interaction score)
same,binding signal,PUM1 PUF domain R1-RST,2.92 log2 enrichment (interaction score)
GGCUAGAACUAGUGGAUCCCCCGGCGCCCGGCGGCUCGAGCCCGGGUAAGUGUAAAUCGUCUGCAUGCCGCCGGGCGCCAUGCCUGCAGGUCGACUCUAGAAAACAUG,binding signal,PUM1 PUF domain R1-RRN,5.26 log2 enrichment (interaction score)
same,binding signal,PUM1 PUF domain R1-YVK,1.62 log2 enrichment (interaction score)
same,binding signal,PUM1 PUF domain R1-RST,5.18 log2 enrichment (interaction score)
GGCUAGAACUAGUGGAUCCCCCGGCGCCCGGCGGCUCGAGCCCGGGUAAGUCUAAAUAGUCUGCAUGCCGCCGGGCGCCAUGCCUGCAGGUCGACUCUAGAAAACAUG,binding signal,PUM1 PUF domain R7-RGG,1.37 log2 enrichment (interaction score)
GGCUAGAACUAGUGGAUCCCCCGGCGCCCGGCGGCUCGAGCCCGGGUAAGUGUAAGUAGUCUGCAUGCCGCCGGGCGCCAUGCCUGCAGGUCGACUCUAGAAAACAUG,binding signal,PUM1 PUF domain R3-RCW,3 log2 enrichment (interaction score)
same,binding signal,PUM1 PUF domain R3-WCA,3.27 log2 enrichment (interaction score)
GGCUAGAACUAGUGGAUCCCCCGGCGCCCGGCGGCUCGAGCCCGGGUAAGUGUAAAUAGUCUGCAUGCCGCCGGGCGCCAUGCCUGCAGGUCGACUCUAGAAAACAUG,binding signal,PUM1 PUF domain R5-HRR,1.38 log2 enrichment (interaction score)
same,binding signal,PUM1 PUF domain R6-TFA,3.93 log2 enrichment (interaction score)
same,binding signal,PUM1 PUF domain R4-RHL,3.62 log2 enrichment (interaction score)
same,binding signal,PUM1 PUF domain R3-IYD,3.08 log2 enrichment (interaction score)
same,binding signal,PUM1 PUF domain R3-GPW,4.04 log2 enrichment (interaction score)
same,binding signal,PUM1 PUF domain R6-RYT,2.71 log2 enrichment (interaction score)
same,binding signal,PUM1 PUF domain R4-RRY,2.87 log2 enrichment (interaction score)
same,binding signal,PUM1 PUF domain R3-EFV,3.71 log2 enrichment (interaction score)
same,binding signal,PUM1 PUF domain R5-LYV,3.28 log2 enrichment (interaction score)
same,binding signal,PUM1 PUF domain R8-KHL,4.75 log2 enrichment (interaction score)
GGCUAGAACUAGUGGAUCCCCCGGCGCCCGGCGGCUCGAGCCCGGGUAAGUGUGAAUAGUCUGCAUGCCGCCGGGCGCCAUGCCUGCAGGUCGACUCUAGAAAACAUG,binding signal,PUM1 PUF domain R5-QTI,3.11 log2 enrichment (interaction score)
